Data: PubChem BioAssay
Inconclusive results are not listed. The source made the active and inactive calls.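 How the source made its calls, unless noted: active means Her2 level under about 52% in both replicate screens, with viability over 70% of control (limit read from the data); inconclusive means Her2 under the limit in one screen only, or viability under 70%; inactive means Her2 level above the set limit.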

How the values were obtained:
[1] = reducers of endogenous Her2 protein level, primary screen, SKBR3 breast tumor cells, AlphaScreen, ATP viability (AID 461); conditions: 18-24 h, measured here: SKBR3 viability, ATP luminescence, at 10 µM;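 on Her2 level: lower value means less Her2 protein in the cells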;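 on viability: percent of carrier control wells set as 100% viability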
[2] = target: Receptor tyrosine-protein kinase erbB-2 (Homo sapiens) (UniProt P04626); test: as above; conditions: 18-24 h, at 10 µM, stronger effect = lower value
Sequence of Receptor tyrosine-protein kinase erbB-2 (Homo sapiens) (P04626 whole entry, looked up): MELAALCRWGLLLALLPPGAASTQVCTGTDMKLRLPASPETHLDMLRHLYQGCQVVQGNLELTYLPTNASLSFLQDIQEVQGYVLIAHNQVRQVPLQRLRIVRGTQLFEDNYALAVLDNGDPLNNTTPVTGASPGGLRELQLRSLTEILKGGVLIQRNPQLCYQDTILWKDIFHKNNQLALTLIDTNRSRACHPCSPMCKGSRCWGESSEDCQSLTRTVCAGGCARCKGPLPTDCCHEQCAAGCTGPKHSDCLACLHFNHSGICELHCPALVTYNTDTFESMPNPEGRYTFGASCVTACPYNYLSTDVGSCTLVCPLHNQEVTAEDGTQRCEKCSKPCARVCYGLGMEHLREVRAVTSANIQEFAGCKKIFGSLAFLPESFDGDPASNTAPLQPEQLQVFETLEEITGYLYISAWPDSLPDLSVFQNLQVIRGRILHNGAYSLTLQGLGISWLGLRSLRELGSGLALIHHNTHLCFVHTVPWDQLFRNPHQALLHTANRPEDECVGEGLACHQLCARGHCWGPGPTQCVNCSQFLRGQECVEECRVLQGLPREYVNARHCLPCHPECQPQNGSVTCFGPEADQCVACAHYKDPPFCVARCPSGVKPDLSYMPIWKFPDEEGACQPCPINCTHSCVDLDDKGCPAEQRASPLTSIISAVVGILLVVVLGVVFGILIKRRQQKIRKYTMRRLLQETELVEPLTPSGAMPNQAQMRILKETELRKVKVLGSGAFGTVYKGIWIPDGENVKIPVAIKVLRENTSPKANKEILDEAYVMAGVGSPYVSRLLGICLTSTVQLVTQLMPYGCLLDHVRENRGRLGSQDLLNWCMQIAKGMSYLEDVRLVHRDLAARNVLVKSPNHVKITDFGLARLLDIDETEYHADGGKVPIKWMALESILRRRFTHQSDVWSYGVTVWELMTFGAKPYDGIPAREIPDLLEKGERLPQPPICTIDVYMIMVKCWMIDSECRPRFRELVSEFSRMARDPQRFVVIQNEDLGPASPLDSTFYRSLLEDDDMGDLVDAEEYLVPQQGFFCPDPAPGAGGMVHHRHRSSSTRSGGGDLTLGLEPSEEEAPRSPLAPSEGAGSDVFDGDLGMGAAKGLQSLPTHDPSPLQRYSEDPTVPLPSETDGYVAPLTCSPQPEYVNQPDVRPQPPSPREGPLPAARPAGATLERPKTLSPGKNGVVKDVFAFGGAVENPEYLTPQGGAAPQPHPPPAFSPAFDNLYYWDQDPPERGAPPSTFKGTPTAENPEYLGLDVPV

[3] = SK-BR-3 cell growth inhibitors, pilot screen, 24 h, human (AID 572;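 active means viability at or below 10% of carrier control in both of two separate runs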;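 further: compound exposure lasted between 18 and 24 h rather than exactly 24 h; 100% = carrier-treated control wells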); conditions: SK-BR-3 viability, CellTiter-Glo luminescence, at 10 µM, stronger effect = lower value
[4] = HUVEC growth inhibition – cell-based, human, primary screen (AID 575;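 active means viability at or below 30% in both replicate assays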;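 further: 100% = median of untreated cell wells with 0.1% DMSO on each plate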); conditions: HUVEC proliferation, CellTiter-Glo luminescence, 72 h; at 10 µM; stronger effect = lower value
[5] = growth inhibitors of H69AR lung tumor, primary screen, human, duplicate replicates (AID 580;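 active means viability at or under a set limit in both replicates, limit being median viability minus 3 SD, cut at about 48% in these data, passing the limit was not always enough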;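 further: 100% = mean luminescence of untreated wells and 0% = no signal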); conditions: H69AR lung tumor cells viability, ATP luminescence, 72 h; at 10 µM; stronger effect = lower value
[6] = reversal of MRP1-mediated doxorubicin resistance, pilot screen, H69AR cells, doxorubicin co-treatment (AID 601;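 active means viability loss from added drug above about 55%, and viability with drug at most 40%, in both replicates, limit read from the data, passing the limit was not always enough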); conditions: CellTiter-Glo, 72 h, at 10 µM; for differential viability (reversal): stronger effect = higher value
[7] = 384-well plate pilot, post-Golgi transport modulator project, inhibition of yeast transport mutant growth (AID 636; in the data active means inhibition above about 31%); conditions: absorbance 615 nm, about 18 h, stronger effect = higher value
[8] = growth suppression of yeast trafficking mutant, preliminary HTS, modulators of trafficking downstream of Golgi apparatus project, 1536-format plate, OD 615 nm (AID 637; in the data active means inhibition above about 30%); conditions: yeast transport mutant growth, absorbance 615 nm, 18 h; stronger effect = higher value
[9] = OD615 S. cerevisiae growth inhibition, permissive medium, pilot counter-assay, permissive growth control for S. cerevisiae lifespan shortening project (AID 705;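 active means growth inhibition above 25% in both replicates, a cutoff set 3 SD above the mean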); conditions: OD615, 24 h, at 10 µM, stronger effect = higher value
[10] = Restrictive medium S. cerevisiae growth inhibition, OD615, pilot screen of yeast lifespan reduction project, restrictive growth control (AID 706;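 active means growth inhibition above a set limit, 3 SD over mean compound inhibition, in both replicates, cut at about 43% in these data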;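 further: modified DeaD lifespan yeast strain shifted to restrictive glucose medium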); conditions: OD615, 48 h, at 10 µM, stronger effect = higher value
[11] = viability gain of MRP-1-high H69AR cells under doxorubicin, pilot screen, MRP-1 activator project, CellTiter-Glo, duplicate (AID 807;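 active means viability increase at or above a cutoff of the median across tested compounds plus 3 SD, cut at about 8.5% in these data, passing the limit was not always enough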;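 further: compound pretreatment 18-22 h then 72 h combined with doxorubicin; 0% = doxorubicin alone and 100% = vehicle without doxorubicin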); conditions: H69AR viability with doxorubicin, CellTiter-Glo luminescence; at 10 µM; stronger effect = higher value
[12] = growth suppression of beta-catenin knockout HCT116, pilot screen, human colon tumor cells (AID 823;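 active means cell viability at or below a set limit in both duplicate runs, the limit being the all-compound median minus 4 SD, cut at about 23% in these data, passing the limit was not always enough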;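 further: 0% = wells killed by 20 µM Hyamine and 100% = untreated DMSO cell wells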); conditions: CellTiter-Glo, 60 h, at 10 µM, stronger effect = lower value
[13] = growth suppression of PTEN-deleted HCT116, pilot screen, cell-based, HCT116 clonal line, CellTiter-Glo (AID 824;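 active means viability at or below 27.92% in each of two runs, the all-compound median minus 4 SD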;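 further: 0% = 20 µM Hyamine control and 100% = vehicle cell control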); conditions: 60 h, at 10 µM, stronger effect = lower value
[14] = inhibitors of the yeast RAM network, pilot screen, dse1pr::URA3 reporter, 5-FOA selection (AID 869;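 active means inhibition over a set limit, the all-compound mean plus 3 SD, in both replicate runs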;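 further: 0% = DMSO wells with no growth and 100% = 10 µM 1-NA-PP1 with full growth; RAM network block rescues cells from 5-FOA so hits raise OD615 growth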); conditions: S. cerevisiae dse1pr::URA3 5-FOA growth, OD615, 2 d; at 10 µM; stronger effect = higher value; strain carries analog-sensitive mutant Cbk1 kinase
[15] = H69AR cells + 2 uM doxorubicin, measured here: viability with 2 uM doxorubicin, stronger effect = lower value
[16] = H69AR cells, compound alone cytotoxicity

Row | Compound | viability [1] | Her2 level [2] | viability [3] | viability [4] | viability [5] | differential viability (reversal) ([6]; H69AR cells + 2 uM doxorubicin) | viability [6, 15] | viability [6, 16] | inhibition [7] | inhibition [8] | growth inhibition [9] | growth inhibition [10] | viability increase [11] | viability [12] | viability [13] | inhibition [14]
1 | C=CCNC(=O)CNS(=O)(=O)c1ccc(F)cc1 | 87% | 95.5% (inactive) | 87% (inactive) | 92.5% (inactive) | 95.4% (inactive) | 1.88% (inactive) | 93.6% | 95.4% | -1.45% (inactive) | 0% (inactive) | – | – | – | – | – | –
2 | CC12COC3(C(=O)Nc4ccc(Cl)cn4)CC1CCC32C (stereo not drawn) | 72% | 112% (inactive) | 72% (inactive) | 82.9% (inactive) | 94.6% (inactive) | 9.46% (inactive) | 85.1% | 94.6% | 0% (inactive) | -10% (inactive) | -15.9% (inactive) | -9.37% (inactive) | -0.46% (inactive) | 85.3% (inactive) | 85.7% (inactive) | 0.735% (inactive)
3 | O=C1c2ccccc2C(=O)N1OCc1ccccc1 | 95.5% | 91.5% (inactive) | 95.5% (inactive) | 101% (inactive) | 92.2% (inactive) | -0.76% (inactive) | 92.9% | 92.2% | -6.18% (inactive) | 3.93% (inactive) | – | – | – | – | – | –
4 | O=c1/c(=C/c2ccco2)sc2nc(-c3ccccc3Br)nn12 | 97% | 89.5% (inactive) | 97% (inactive) | 99.8% (inactive) | 92.4% (inactive) | 4.5% (inactive) | 87.9% | 92.4% | -6.8% (inactive) | 1.64% (inactive) | – | – | – | – | – | –
5 | O=C(NCCSCc1ccco1)Nc1cccc(Cl)c1 | 83.5% | 95% (inactive) | 83.5% (inactive) | 63.6% (inactive) | 86.3% (inactive) | 2.05% (inactive) | 84.2% | 86.3% | -5.33% (inactive) | -3.97% (inactive) | – | – | – | – | – | –
6 | Cc1ccc2[nH]c(=O)c(CN(CCCO)S(=O)(=O)c3c(C)ccc4nsnc34)cc2c1 | 91% | 92.5% (inactive) | 91% (inactive) | 95.1% (inactive) | 96.8% (inactive) | 4.04% (inactive) | 92.8% | 96.8% | -1.18% (inactive) | -4.44% (inactive) | – | – | – | – | – | –
7 | Cc1cccc(OCC(=O)N2CCC(c3ccccc3)C2)c1 (stereo not drawn) | 104% | 112% (inactive) | 104% (inactive) | 98% (inactive) | 92.8% (inactive) | 1.84% (inactive) | 90.9% | 92.8% | -4.05% (inactive) | -1.83% (inactive) | -17.9% (inactive) | -6.05% (inactive) | -0.58% (inactive) | 83% (inactive) | 83.7% (inactive) | 0.225% (inactive)
8 | CCCC(=O)Nc1ccccc1NC(=O)CN(C)S(=O)(=O)c1ccc(C)cc1 | 97% | 114% (inactive) | 97% (inactive) | 103% (inactive) | 98.9% (inactive) | 9.23% (inactive) | 89.6% | 98.9% | -4.8% (inactive) | -4.84% (inactive) | – | – | – | – | – | –
9 | Cn1c(C(=O)NCCC2=CCCCC2)cc2c(=O)n3ccccc3nc21 | 88% | 98.5% (inactive) | 88% (inactive) | 95.5% (inactive) | 96.1% (inactive) | 15.7% (inactive) | 80.4% | 96.1% | 0.26% (inactive) | -1.97% (inactive) | – | – | – | – | – | –
10 | CCC(C)NC(=O)CCNS(=O)(=O)c1ccc(Br)cc1 (stereo not drawn) | 95.5% | 73% (inactive) | 95.5% (inactive) | 99.2% (inactive) | 98.5% (inactive) | 2.66% (inactive) | 95.8% | 98.5% | -4.74% (inactive) | -1.67% (inactive) | – | – | – | – | – | –
11 | Cc1ccc(N2C(N)=NC(N)=NC23CCCC3)c(C)c1 | 98.5% | 95% (inactive) | 98.5% (inactive) | 99.8% (inactive) | 106% (inactive) | 20.6% (inactive) | 85% | 106% | -4.68% (inactive) | 1.11% (inactive) | – | – | – | – | – | –
12 | Cc1cccc(-n2c(=O)cc(N3CCN(c4ccc(F)cc4)CC3)[nH]c2=O)c1 | 85.5% | 110% (inactive) | 85.5% (inactive) | 66.5% (inactive) | 71.9% (inactive) | 0.095% (inactive) | 71.8% | 71.9% | -2.13% (inactive) | -2.33% (inactive) | -12.5% (inactive) | -8.2% (inactive) | -5.2% (inactive) | 79.3% (inactive) | 66.1% (inactive) | 4.09% (inactive)
13 | CC(C)COC(=O)C1C2C=CC3(CN(C(C)c4ccc(Br)cc4)C(=O)C13)O2 (stereo not drawn) | 114% | 100% (inactive) | 114% (inactive) | 101% (inactive) | 94.9% (inactive) | 11.3% (inactive) | 83.6% | 94.9% | -6.53% (inactive) | -5.74% (inactive) | -9.09% (inactive) | 5.3% (inactive) | -2.82% (inactive) | 98.3% (inactive) | 95.8% (inactive) | 0.915% (inactive)
14 | N#Cc1c(NC(=O)COC(=O)C2CC3C=CC2C3)oc(-c2ccccc2)c1-c1ccccc1 (stereo not drawn) | 106% | 80% (inactive) | 106% (inactive) | 78.1% (inactive) | 44.6% (active) | -23.4% (inactive) | 68.1% | 44.6% | -0.26% (inactive) | -0.36% (inactive) | -17.5% (inactive) | -14.6% (inactive) | -5.47% (inactive) | 92.3% (inactive) | – | 3.41% (inactive)
15 | Fc1ccc(C2C3=C(Nc4ncnn42)c2ccccc2OC3c2ccncc2)cc1 (stereo not drawn) | 85.5% | 85.5% (inactive) | 85.5% (inactive) | 86.7% (inactive) | 78.8% (inactive) | – | – | – | -2.11% (inactive) | -3.71% (inactive) | – | – | – | – | – | –
16 | O=C(c1ccc(Br)o1)N1CCN(c2ccc3nnc(-c4ccccc4)n3n2)CC1 | 113% | 78% (inactive) | 113% (inactive) | 56.6% (inactive) | 75.8% (inactive) | 38.7% (inactive) | 37.1% | 75.8% | 2.82% (inactive) | -0.67% (inactive) | – | 45.7% (active) | -1.47% (inactive) | 45% (inactive) | 38.8% (inactive) | 1.29% (inactive)
17 | CC[C@H]1OC(=O)C[C@@H](O)[C@H](C)[C@@H](O[C@@H]2O[C@H](C)C[C@H](N(C)C)[C@H]2O)[C@@H](CC=O)C[C@@H](C)C(=O)C=C[C@]2(C)O[C@H]2[C@@H]1C | 162% | 19.5% (active) | 162% (inactive) | 53.5% (inactive) | – | -6.67% (inactive) | 45.8% | 39.1% | – | – | – | – | – | – | – | –
18 | COc1ccc(OC)c(NC(=O)CCNS(=O)(=O)c2cccs2)c1 | 95% | 103% (inactive) | 95% (inactive) | 92.4% (inactive) | 99.8% (inactive) | 5.6% (inactive) | 94.2% | 99.8% | -3.6% (inactive) | 23.3% (inactive) | -2.31% (inactive) | 13.9% (inactive) | -2.82% (inactive) | – | 96.1% (inactive) | 2.21% (inactive)
19 | Cc1ccc(Cn2nnc3c(=O)[nH]c(C4CCN(S(=O)(=O)c5ccc(F)cc5)CC4)nc32)cc1 | 90.5% | 106% (inactive) | 90.5% (inactive) | 76.4% (inactive) | 86.2% (inactive) | – | – | – | -1.73% (inactive) | -5.16% (inactive) | – | – | – | – | – | –
20 | Cc1ccc(CCNC(=O)C2CCCN2S(=O)(=O)c2ccc3c(c2)CCC(=O)N3)cc1 (stereo not drawn) | 87.5% | 93.5% (inactive) | 87.5% (inactive) | 91.8% (inactive) | 101% (inactive) | 4.97% (inactive) | 96.2% | 101% | -1.33% (inactive) | 11.2% (inactive) | -8.07% (inactive) | -8.79% (inactive) | 3.43% (inactive) | 101% (inactive) | 98.8% (inactive) | 2% (inactive)
21 | Cc1csc(NC(=O)CSc2nnc(Cc3cccn3C)n2-c2ccc(F)cc2)n1 | 77.5% | 94% (inactive) | 77.5% (inactive) | 84.8% (inactive) | 89.8% (inactive) | 1.05% (inactive) | 88.8% | 89.8% | 4.67% (inactive) | -1.64% (inactive) | -9.58% (inactive) | -0.31% (inactive) | -2.25% (inactive) | 94% (inactive) | 95.5% (inactive) | 4.11% (inactive)
22 | O=C(Oc1cc2oc(=O)c3c(c2cc1Cl)CCCC3)c1ccco1 | 82% | 87% (inactive) | 82% (inactive) | 89.6% (inactive) | 80.2% (inactive) | -13.1% (inactive) | 93.2% | 80.2% | 1.28% (inactive) | -4% (inactive) | -14.7% (inactive) | -13.7% (inactive) | -3.67% (inactive) | 108% (inactive) | 104% (inactive) | 1.97% (inactive)
23 | Cn1c(=N)c(S(=O)(=O)c2ccccc2)cc2c(=O)n3ccccc3nc21 | 83.5% | 108% (inactive) | 83.5% (inactive) | 83% (inactive) | 75% (inactive) | – | – | – | 3.87% (inactive) | 31.8% (active) | – | – | – | – | – | –
24 | C=CCN1C(=O)/C(=C2/Sc3ccccc3N2C)SC1=Nc1c(C)n[nH]c1C | 107% | 86.5% (inactive) | 107% (inactive) | 85% (inactive) | 75.5% (inactive) | – | – | – | -5.2% (inactive) | 0.48% (inactive) | – | – | – | – | – | –
25 | CCn1cc(C(=O)OCC(=O)OC2CC(C)CCC2C(C)C)c(=O)c2ccc(C)nc21 (stereo not drawn) | 94.5% | 67.5% (inactive) | 94.5% (inactive) | 35.3% (inactive) | – | -1.67% (inactive) | 46.3% | 44.7% | 78.4% (active) | -1.45% (inactive) | – | – | – | – | – | –
26 | CC(=O)O[C@]1(C(C)=O)CC[C@H]2[C@@H]3C[C@H](C)C4=CC(=O)CC[C@]4(C)[C@H]3CC[C@@]21C | 153% | 65% (inactive) | 153% (inactive) | 83.3% (inactive) | – | -5.03% (inactive) | 6.83% | 1.8% | – | – | – | – | – | – | – | –
